Compound activity from PubChem BioAssay.
This is a sample that favours compounds with a hit; in the whole collection about 9.3% have one here.
SMN2 splice enh – enhancers of SMN2 splice variant expression; AID 1458; Potency, µM (doses to about 46.1 µM), without a hit: at the highest dose activity change, positive = activation, most hits filed as activators; HEK293 SMN2-luciferase splicing reporter, luminescence, 30-36 h; 210,000 tested, 2.8% active; also: % of control where 0% means no effect; nearly all actives have a fitted effect of over 55% in size
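HEK293 cells carry an SMN2 minigene-luciferase reporter in which exon 7 inclusion puts luciferase in frame. Cells were seeded at 2000 cells/well, attached for 10-12 hours, then exposed to compounds for 30-36 hours at 37C before ONE-Glo luminescence.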
NPC1 promoter act – activators of NPC1 promoter; Huh7 NPC1 promoter luciferase reporter, 24 h; Potency, µM (highest dose often 9.22 µM), without a hit: at the top dose activation, actives largely listed as activators; 320,000 tested, 2.4% active; also: % of control where 0% means no effect; nearly all actives have a fitted effect of over 60% in size
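Luciferase expression driven by the NPC1 promoter was measured in stably transfected Huh7 cells after a 24 h compound incubation, using a luciferase reagent and a luminescence read.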
FLuc modulator – inhibits or activates purified firefly luciferase, miR-21 counter-screen | P08659 | purified FLuc, Km substrates, luminescence inhibition | Potency, µM (top dose mostly 57.5 µM), inactives show at the top dose activity change, negative = inhibition, most hits filed as inhibitors | 360,000 tested, 6.9% active;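 also: plate controls were vehicle for no effect and reference inhibitor for full effect; nearly all actives have a fitted effect of over 55% in size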
Target sequence (P08659 whole entry, looked up): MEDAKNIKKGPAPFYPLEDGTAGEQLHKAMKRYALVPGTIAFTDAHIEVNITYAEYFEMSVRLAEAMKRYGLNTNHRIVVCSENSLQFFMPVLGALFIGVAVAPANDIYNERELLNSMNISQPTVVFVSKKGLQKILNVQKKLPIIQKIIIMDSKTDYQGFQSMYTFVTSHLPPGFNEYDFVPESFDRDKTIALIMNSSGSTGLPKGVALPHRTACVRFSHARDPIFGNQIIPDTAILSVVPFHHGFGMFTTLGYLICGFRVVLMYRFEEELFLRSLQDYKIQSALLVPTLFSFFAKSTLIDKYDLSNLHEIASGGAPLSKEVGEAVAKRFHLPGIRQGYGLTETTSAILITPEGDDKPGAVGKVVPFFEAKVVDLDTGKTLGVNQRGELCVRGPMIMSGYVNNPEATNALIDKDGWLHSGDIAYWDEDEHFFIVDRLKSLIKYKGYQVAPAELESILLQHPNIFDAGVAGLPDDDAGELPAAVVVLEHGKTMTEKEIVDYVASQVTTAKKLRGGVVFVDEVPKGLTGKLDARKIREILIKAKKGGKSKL
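Purified P. pyralis luciferase, 10 nM final, with Km-level 10 uM D-luciferin and 10 uM ATP in 50 mM Tris acetate pH 7.5, 10 mM Mg acetate, 0.01% Tween-20, 0.05% BSA; 6-point qHTS titration about 60 µM downward; luminescence read.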
ELG1 genotoxic – induces genotoxicity in HEK293T cells with luciferase-tagged ELG1; AID 504466; 330,000 tested, 1.3% active; Potency, µM (series often up to 46 µM), for the others: at the highest dose activity change, positive = activation, hits mostly activators; HEK293T ELG1-luciferase reporter, luminescence, 16 h; also: % of control where 0% means no effect; nearly all actives have a fitted effect of over 60% in size
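After overnight (16 hr) compound treatment at 37 °C, ELG1-luciferase HEK293T cells were lysed with ONE-Glo; luminescence quantified 30 min later at room temperature.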
Rab9 prom act – activators of Rab9 promoter; Huh7 Rab9 promoter-luciferase reporter, luminescence, 24 h; Potency, µM (titrated, usually from 9.22 µM), inactives show at the top dose activation, negative = inhibition, most hits filed as activators; 320,000 tested, 2.8% active; also: % of control where 0% means no effect; nearly all actives have a fitted effect of over 60% in size
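Huh7 cells stably carrying Rab9 promoter–luciferase reporter, plated 1500 cells/well, compound added after 2 h and incubated 24 h at 37 °C; luciferase luminescence then read after 10 min with detection reagent.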
ELG1 repair inh – inhibitors of ELG1-dependent DNA repair in HEK293T cells; HEK293T ELG1-luciferase reporter, luminescence, 16 h; DNA damage induced by 5-fluorouridine; 330,000 tested, 2.3% active; Potency, µM (titrated, usually from 46.1 µM), inactives show at the top dose activity change, negative = inhibition, actives largely listed as inhibitors; also: % is scaled to controls: 0 for no effect and ±100 for the full control effect; nearly all actives have a fitted effect of over 55% in size
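Overnight (16 hr) co-exposure of 2,000 cells/well to 5-fluorouridine and compound at 37 °C preceded detection. Luciferase was quantified via ONE-Glo luminescence; loss of signal denotes inhibition.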
* marks the source's active call; other numbers are inactive results; ? = inconclusive; · = no result shown; [ ] = dose if it differs, or a comment. Calls follow the shape of the dose curve; as a rule, active = well fitted curve in the direction sought with a large enough effect; inconclusive = small, poorly fitted or top-dose-only effect, or another doubt; inactive = no such curve, though single readings can be large; an effect the other way counts as inactive or inconclusive. Potency is read from the fitted curve at half-maximal effect.

SMILES	SMN2 splice enh	NPC1 promoter act	FLuc modulator	ELG1 genotoxic	Rab9 prom act	ELG1 repair inh
CC(=O)c1c(C)[nH]c(C(=O)OCC(=O)NCc2ccc3c(c2)OCO3)c1C	·	-1%	3%	-5%	-5%	?
Cc1ccc2nc(SCC(=O)Nc3nnc(SCC(N)=O)s3)[nH]c2c1	-1%	-1%	17µM*	0%	-1%	-4%
CCC(Sc1nnc2c(n1)[nH]c1ccccc12)C(=O)Nc1ccccc1OC (configuration not stated)	-57%	·	?	·	·	·
Nc1c(C(=O)c2ccccc2)oc2ccc(Br)cc12	16µM*	3.2µM*	3µM*	4.6µM*	3.5µM*	?
N#C/C(=C(/O)c1cccc(F)c1)c1nc2ccccc2s1	·	?	19µM*	9%	?	?
CCN(c1ccc(NC(=O)c2ccc(N3CCCC3=O)cc2)cc1)C(C)C	·	-16%	?	6.5µM*	-24%	?
Cc1nn(C)cc1C(=O)Nc1ccc2c(c1)OCCO2	·	4.5µM*	12µM*	?	3.2µM*	?
CC1=CC2=NC(=O)/C(=C\c3cc(C)n(-c4cccc(Cl)c4)c3C)C(=N)N2O1	-22%	1%	?	5%	1%	?
COc1ccc(/C=C2\N=C3CCCCCN3C2=O)cc1	?	-1%	15µM*	?	-2%	?
Cc1ccc(N2C(=O)CS(=O)(=O)C23C(=O)Nc2ccccc23)cc1C (configuration not stated)	·	·	0%	·	·	·
COc1ccc(C(=O)NCCS(=O)(=O)N2CCCC2)cc1	·	1%	1%	?	0%	9%
NCCc1c(-c2ccccc2)n(-c2ccccc2)c2ccccc12	-3%	-2%	1%	0%	-4%	-13%
CC1(C)CC(=O)c2cnc(N3CCc4ccccc4C3)nc2C1	-35%	2.8µM*	2.7µM*	1.8µM*	?	?
COc1ccccc1N(C)S(=O)(=O)c1ccc(C(=O)Nc2ncc(C)s2)cc1	·	-2%	·	-10%	-1%	?
CC(=O)Oc1ccc(Oc2ccc(-c3noc(C)n3)cc2)cc1	?	11%	?	23µM*	?	?
O=C(CCCc1ccccc1)N1CCc2ccccc21	11µM*	1.1µM*	2.1µM*	2.1µM*	0.45µM*	?
Cc1nn(C)c(C)c1CCNC(=O)Nc1ccccc1C(F)(F)F	·	·	-6%	·	·	·
Clc1cccc(N/N=C/c2ccc(N3CCOCC3)s2)c1	-5%	-1%	9.5µM*	-9%	21%	?
Cc1ccccc1-c1cc2c(nn1)-c1ccccc1C2=O	?	3.2µM*	1.3µM*	?	4µM*	?
CC(Sc1nc(N)cc(=O)[nH]1)C(=O)Nc1sc2c(c1C#N)CCCC2 (configuration not stated)	-61%	-10%	?	-1%	-2%	8.2µM*
COc1ccc(C(=O)Nc2ccc3c(c2)C(=O)c2ccccc2C3=O)cc1OC	8%	2%	-6%	5%	17%	14%
Nc1ncnc2nc(SCc3ccc(Cl)cc3Cl)[nH]c12	-31%	-1%	21µM*	3%	1%	?
COc1ccc(C(=O)Nc2cccc(-c3nnc(-c4ccco4)o3)c2)cc1	-12%	19%	19µM*	-9%	8%	21µM*
O=C1OCCC1Sc1nnc(-c2ccc(Br)cc2)o1 (configuration not stated)	-2%	0%	6µM*	-2%	-5%	7%
COc1ccccc1NC(=O)CSc1nnc(CNC(=O)c2ccco2)n1C	·	1%	-1%	1%	-1%	-3%
SMILES	SMN2 splice enh	NPC1 promoter act	FLuc modulator	ELG1 genotoxic	Rab9 prom act	ELG1 repair inh
CCOC(=O)/C(=C/C1=CC(=C/N(C)C)/C(=O)O1)C(C)=O	·	1%	0%	3%	-4%	-2%
COc1ccc(S(=O)(=O)N2CCCc3ccccc32)cc1[N+](=O)[O-]	·	-3%	0%	-2%	-4%	?
CCNC(=O)c1ccc(C23CC4CC(CC(C4)C2)C3)o1	-7%	-7%	13µM*	-6%	-3%	-4%
Nc1ccc2c(c1)C(=O)N(c1cccc3ccccc13)C2=O	·	2%	-8%	1%	12%	-4%
O=C(Nc1ccc(N2CCN(C(=O)c3cccs3)CC2)cc1)c1cccc(F)c1	·	-3%	-6%	-11%	3%	15µM*
Fc1ccc(-c2noc(-c3ccc4c(c3)CCO4)n2)cc1	·	?	0.54µM*	?	0.4µM*	?
COc1ccc2cc(C#N)c(N3CCN(C(=O)c4ccccc4C)CC3)nc2c1	-46%	-3%	1%	-24%	-2%	13µM*
Cc1ccc(NC(=O)c2ccccc2OCC(=O)c2ccc(F)cc2)cc1	18%	-2%	-1%	12%	-3%	13%
O=C(CCNC(=O)Cn1ccc2ccccc2c1=O)NCc1ccccn1	-14%	-1%	1%	0%	3%	3%
O=C(COC(=O)c1cnccn1)c1ccc2c(c1)CCCC2	6%	9%	4.8µM*	-4%	9%	?
COC(=O)c1cc(CN2CCN(c3ccccc3C)CC2)ccc1O	10%	-3%	8%	-4%	0%	23µM*
CCCn1c(SCC(=O)N2CCc3ccccc32)nnc1-c1ccco1	-1%	-16%	-2%	-5%	2%	-9%
COc1ccc(C(=O)N2CCc3ccccc32)cc1S(=O)(=O)N1CCOCC1	·	0%	5%	1%	-4%	-1%
O=C(C[C@H]1C/C=C\CC[C@H](Cc2ccc(F)cc2)C(=O)O[C@@H](c2ccccc2)CNC1=O)N[C@H](CO)Cc1ccccc1	·	·	·	-7%	·	21µM*
Cc1sc2nc(CSc3ccccc3)nc(N3CCC(C(N)=O)CC3)c2c1C	11%	-3%	-11%	-9%	-1%	?
O=C(CCCN1C(=O)c2ccccc2C1=O)NCCc1ccc(OC(F)F)cc1	·	-15%	-1%	1%	-1%	7%
Cc1nnsc1-c1nnc(SCC(=O)c2ccc(F)cc2)n1C1CC1	·	-3%	3%	-1%	-3%	?
O=C(NCc1ccco1)C(c1cccs1)N(C(=O)C1COc2ccccc2O1)c1cccc(O)c1 (configuration not stated)	-26%	1%	8%	-12%	-7%	13µM*
COc1cc(CC(=O)OCC(=O)N2CC(C)CC(C)C2)cc(OC)c1OC (configuration not stated)	·	3%	-1%	-3%	4%	6%
O=C(O)Cc1ccc(NC(=O)c2cnccn2)cc1	-7%	-1%	?	0%	0%	11%
NC(=O)NC(=O)COC(=O)CNS(=O)(=O)c1ccc(F)c(F)c1F	·	1%	-2%	0%	-1%	6%
